Screening data (PubChem BioAssay)
Sampled rows, rich in hits. Any-hit rate of the full collection: about 2.2%.
TWEAK-Fn14 inh – inhibitors of TWEAK-Fn14 interaction signaling; TWEAK-stimulated Fn14 reporter cells, luciferase luminescence, 8 h; inhibition, % at 10 µM; 360,000 compounds, 2% hits; in the data active means inhibition above about 50%
HSP90 inh – blocks HSP90-mediated luciferase refolding in reticulocyte lysate | Rabbit reticulocyte lysate, luciferase refolding luminescence, 3 h | inhibition, % at 5.6 µM | 290,000 compounds, 0.91% hits;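 active means inhibition above the screen-wide mean plus 3 SD, computed separately per campaign, cut at about 16% in these data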;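 further: 0% = DMSO wells and 100% = 60 µM geldanamycin wells; inhibitors lower the luminescence because luciferase stays unfolded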
LGR2 inh – Drosophila LGR2 receptor signaling inhibition. HEK293 LGR2, CRE-luciferase, bursicon-stimulated, 4 h. inhibition, % at 9.99 µM. 380,000 compounds, 0.35% hits. AID 720647;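 active means drop in luminescence signal, shown as inhibition above about 50% in the replicate tests, limit read from the data, passing the limit was not always enough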;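 further: agonist challenge used bursicon conditioned medium at about half maximal strength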
TROY signal inh – inhibitors of TROY-dependent NF-kB signaling; AID 1347056; 360,000 compounds, 0.98% hits; Q293 LMP1-TROYcd NF-kB luciferase reporter, 4 h; inhibition, % at 10 µM;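 active means compounds whose plate-normalised and pattern-corrected inhibition of the luciferase reporter signal at the single screening dose is 50% or more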
Active calls of the source: *.

Results for Cc1cc(SCC(=O)Nc2ccc(O)cc2)n2ncc(-c3ccccc3)c2n1 ?
TWEAK-Fn14 inh: 17; HSP90 inh: 3; LGR2 inh: 3; TROY signal inh: 27

What do the screens show for `CCNC(=O)C[C@H]1CC[C@H]2[C@H](COc3ccc(NC(=O)Nc4ccc(Cl)cc4)cc3C(=O)N2C)O1`?
LGR2 inh: 12

What do the screens show for `Cc1ccc(Sc2ncnc3onc(C)c23)c(C)c1`?
TWEAK-Fn14 inh: 37; HSP90 inh: 0; LGR2 inh: 28; TROY signal inh: 14

Results for C(=N\n1cnnc1)/c1cn(Cc2ccccc2)c2ccccc12 ?
TWEAK-Fn14 inh: 12; HSP90 inh: 2; LGR2 inh: -16; TROY signal inh: -3

Results for N#C/C(=C\c1cccc(Br)c1)C(=O)N1CCCCC1 ?
TWEAK-Fn14 inh: 24; HSP90 inh: 17*; LGR2 inh: 11; TROY signal inh: -18

Results for COc1ccc2c3c(n(C)c2c1)[C@H](CO)N(C(=O)CN(C)C)CC31CCN(Cc2cccnc2)CC1 ?
LGR2 inh: -18

Results for Cc1ccc(NC(=O)/C=C/c2ccc(S(=O)(=O)N3CCOCC3)cc2)cc1S(=O)(=O)N(C)C ?
TWEAK-Fn14 inh: 68*; LGR2 inh: 48; TROY signal inh: 53*

How did O=C1NC(c2ccc(Cl)cc2Cl)Oc2ccccc21 (stereo not drawn) do in these assays?
TWEAK-Fn14 inh: -11; HSP90 inh: -2; LGR2 inh: -4; TROY signal inh: -14

How did COCCNc1nc(Oc2cncc(Cl)c2)c2sccc2n1 do in these assays?
TWEAK-Fn14 inh: 50*; LGR2 inh: 8; TROY signal inh: 27

How did COc1ccc2c3c(n(C)c2c1)[C@H](CO)N(C(=O)NC(C)C)CC31CCN(C(C)=O)CC1 do in these assays?
LGR2 inh: -1

Results for OCc1cccc[n+]1Cc1ccccc1 ?
TWEAK-Fn14 inh: -1; TROY signal inh: 60*

How did O=S(=O)(Nc1ccc(Br)cc1)c1cccc2nonc12 do in these assays?
TWEAK-Fn14 inh: 24; HSP90 inh: 1; LGR2 inh: 9; TROY signal inh: -24

How did Oc1ccc(-c2n[nH]c(=S)n2-c2ccc3c(c2)OCCO3)c(O)c1 do in these assays?
TWEAK-Fn14 inh: 52*; HSP90 inh: 16*; LGR2 inh: 22; TROY signal inh: -5

Results for Cc1nc(C)c(-c2csc(Nc3cccc(O)c3)n2)s1 ?
TWEAK-Fn14 inh: -4; HSP90 inh: -6; LGR2 inh: -95; TROY signal inh: -26

Results for COc1ccc(CC(=O)OCC(=O)N2CCCc3ccccc32)cc1 ?
TWEAK-Fn14 inh: 4; LGR2 inh: -39; TROY signal inh: -12

How did CC(C)NC(=O)N1CC2(C1)[C@H](c1ccccc1)[C@H](CO)N2C(=O)C1CCCC1 do in these assays?
LGR2 inh: 7

What do the screens show for `COc1cccc(C#Cc2ccc([C@H]3[C@H]4CN(C(C)=O)CC(=O)N4[C@H]3CO)cc2)c1`?
LGR2 inh: -6

How did Oc1ccc(/C=C/c2ccc3ccccc3n2)cc1 do in these assays?
TWEAK-Fn14 inh: 92*; HSP90 inh: 24*; LGR2 inh: 96*; TROY signal inh: 74*

Results for COc1cc(/C=C2/SC(=S)N(Cc3ccccc3)C2=O)cc(Cl)c1O ?
TWEAK-Fn14 inh: 65*; HSP90 inh: -4; LGR2 inh: 9; TROY signal inh: 51*

What do the screens show for `CC(C)NC(=O)N(C)C[C@@H]1Oc2ccc(NC(=O)Cc3cn(C)c4ccccc34)cc2C(=O)N([C@@H](C)CO)C[C@H]1C`?
LGR2 inh: 17

Results for O=c1[nH]c(=O)n(-c2ccc(F)cc2)c2c1C(C(F)(F)F)(C(F)(F)F)N=C(c1ccc(F)cc1)N2 ?
TWEAK-Fn14 inh: 65*; HSP90 inh: -2; LGR2 inh: 31; TROY signal inh: 42

Results for CCOc1ccc(C(=O)N2CCCC2)cc1 ?
TWEAK-Fn14 inh: 12; HSP90 inh: -1; LGR2 inh: -1; TROY signal inh: -11

How did S=C(NNc1ccnc2cc(Cl)ccc12)Nc1ccccc1Cl do in these assays?
TWEAK-Fn14 inh: 64*; HSP90 inh: 2; LGR2 inh: -7; TROY signal inh: 66*

How did O=C1NC[C@H](CCCCN2C[C@H](Cc3ccccc3)N(CCC3CCCCC3)C(=O)C2=O)N(CCC2CCCCC2)C1=O do in these assays?
TWEAK-Fn14 inh: 27; LGR2 inh: 5; TROY signal inh: 77*

What do the screens show for `C(=NN1CCCCCC1)c1ccc2ccccc2n1`?
TWEAK-Fn14 inh: 104*; LGR2 inh: 98*; TROY signal inh: 87*

How did CC(C)NC(=O)Nc1cccc2c1O[C@@H](CN(C)C(=O)Nc1ccc3c(c1)OCO3)[C@H](C)CN([C@H](C)CO)C2=O do in these assays?
LGR2 inh: 16

Results for CN1C2CCC1/C(=C/c1cccn1C)C(=O)/C2=C\c1cccn1C ?
TWEAK-Fn14 inh: -4; HSP90 inh: 1; LGR2 inh: -12; TROY signal inh: 1

Results for COc1ccc(-n2c(Cc3cccn3C)nnc2SCC(=O)Nc2cc(Cl)ccc2OC)cc1 ?
TWEAK-Fn14 inh: 62*; HSP90 inh: -4; LGR2 inh: -4; TROY signal inh: 3

Results for C[C@H]1CN([C@@H](C)CO)C(=O)c2cccc(NS(=O)(=O)c3cn(C)cn3)c2O[C@H]1CN(C)S(=O)(=O)c1cccs1 ?
LGR2 inh: 3

How did O=C(CSc1nnc2scc(-c3ccccc3)n12)Nc1nsc(-c2ccc(Cl)cc2)n1 do in these assays?
TWEAK-Fn14 inh: 54*; HSP90 inh: 0; TROY signal inh: 28

What do the screens show for `C[C@H]1CN([C@@H](C)CO)C(=O)Cc2cc(NC(=O)Nc3ccc(C(F)(F)F)cc3)ccc2O[C@@H]1CN(C)S(=O)(=O)c1cccs1`?
LGR2 inh: 15

How did COc1ccc(CN2CCN(Cc3ccc4ccccc4c3)CC2)cc1OC do in these assays?
TWEAK-Fn14 inh: -4; HSP90 inh: -2; LGR2 inh: 5; TROY signal inh: 18

What do the screens show for `CC(=O)N[C@H]1CC[C@@H](CCNC(=O)C2CCCC2)O[C@H]1CO`?
LGR2 inh: 7

Results for Cc1ccc(/C=C/c2nc3ccccc3c(=O)[nH]2)cc1 ?
TWEAK-Fn14 inh: 75*; HSP90 inh: 14; LGR2 inh: 84*; TROY signal inh: 52*

How did O=C(NC1CCCCC1)N[C@H]1CC[C@H](CCNS(=O)(=O)c2ccccc2)O[C@H]1CO do in these assays?
LGR2 inh: 2

How did CC(C)Cc1nc2oc3c(Cl)ncnc3c2c2c1CCCC2 do in these assays?
TWEAK-Fn14 inh: 9; HSP90 inh: 1; LGR2 inh: 6; TROY signal inh: 73*

How did Cc1ccc(-n2ncc3c(N4CCN(c5ccccc5)CC4)ncnc32)c(C)c1 do in these assays?
TWEAK-Fn14 inh: 87*; HSP90 inh: 2; LGR2 inh: inconclusive; TROY signal inh: 50*

What do the screens show for `COCc1ccc(C(=O)Nc2cccc(S(=O)(=O)N(C)c3ccccc3)c2)cc1`?
TWEAK-Fn14 inh: 37; LGR2 inh: 17; TROY signal inh: 33
